# From PubChem BioAssay (NCI)
# About 83,000 compounds went through this panel and 20% of them were active in at least one assay; those are over-represented in the sample as a whole.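 Method: cells in 96-well plates; compound added at one concentration; 48 h incubation; percent growth measured; values under 10 scored active.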 Unmarked numbers belong to inactive results. Active and inactive are the calls of the source.
# Columns and labels:
# Assay in all cases: NCI-60 one-dose screen, 48 h (100 = growth as untreated, 0 = no growth, -100 = all killed)
# Settings in all cases: 10 µM unless noted
# [1] = tested on: NCI-H23 lung
# [2] = tested on: NCI-H226 lung
# [3] = tested on: NCI-H322M lung
# [4] = tested on: HOP-62 NSCLC
# [5] = tested on: NCI-H460 lung
# [6] = tested on: HOP-92 NSCLC
# [7] = tested on: NCI-H522 lung
# [8] = tested on: A549/ATCC NSCLC
# [9] = tested on: 786-0 renal
# [10] = tested on: COLO 205 colon
Structure (SMILES),growth [1],growth [2],growth [3],growth [4],growth [5],growth [6],growth [7],growth [8],growth [9],growth [10]
Cc1cc(NCc2cc(Nc3ccnc4cc(Cl)ccc34)ccc2F)nc(N2CCOCC2)n1,43.8%,61.2%,71.3%,-9.53% (active),39.8%,42.5%,21.8%,59.4%,1.21% (active),35.5%
COc1cccc(-c2nc3sccn3c2-c2ccnc(NCCNS(=O)(=O)c3cccc(F)c3)c2)c1,33.7%,22.9%,73.2%,55.3%,28.8%,18.3%,40.9%,27.2%,48.1%,25.8%
O=[N+]([O-])c1ccc(Sc2cccc[n+]2[O-])c2nonc12,73.2%,102%,104%,101%,56.8%,96.4%,-70.8% (active),59%,92.6%,-67.3% (active)
Cc1ccc(NCCN(C)C)c2c(=O)c3ccccc3sc12,40.5%,32.3%,53.5%,36.2%,-14.5% (active),30.4%,16.8%,7.25% (active),24.2%,-53.5% (active)
N#Cc1nc2c(S(=O)(=O)c3ccc(Cl)cc3)c(N)n(Nc3cccc(Cl)c3)c2nc1C#N,44.7%,85.2%,30.8%,40.2%,65.7%,-33.2% (active),57.3%,43.3%,43.9%,72.5%
CN(C)c1ccc(/C=C/C(=O)c2cccc(Nc3nc(Nc4ccccc4)nc(Nc4ccccc4)n3)c2)cc1,82.7%,94%,93.5%,86.5%,98.4%,46.9%,87.3%,85.6%,88.2%,81.5%
CC/C=C\C[C@H](O)C/C=C1/C(=O)C=C[C@@H]1C/C=C\CCCCO,60.9%,-23.9% (active),50.8%,6.06% (active),0.172% (active),48.8%,-40.2% (active),5.55% (active),-49.6% (active),-34.3% (active)
C#CCOc1nc(C)cc(C)c1C#N,95.6%,97%,105%,92.2%,102%,71.4%,89.3%,97.7%,99.6%,111%
COc1ccc(Nc2nnc(SCc3ccccc3F)s2)cc1,95.7%,87.2%,116%,103%,111%,88.6%,75.4%,102%,101%,114%
COC(=O)[C@]12CC[C@@H](C)[C@H](C)[C@@H]1C1=CC[C@@H]3[C@@]4(C)C(C=O)=C[C@@](C)(COC(=O)c5ccco5)C4=CC[C@@]3(C)[C@]1(C)CC2,8.23% (active),19.1%,39.6%,7.71% (active),2.11% (active),-15.5% (active),-6.14% (active),8.76% (active),-8.17% (active),-55.8% (active)
COc1ccc(C2=NN(C(=O)c3cc(OC)c(OC)c(OC)c3)C(c3ccc(Cl)cc3)C2)cc1OC (stereo not given),-7.6% (active),58.3%,55.7%,44.1%,14.3%,31.6%,4.89% (active),29.4%,22.5%,12.3%
CN(C)c1ccc(-c2ccc3[nH]c(=O)nc(-c4ccccc4)c3c2)cn1,62.1%,66.6%,77.5%,63%,18.3%,59.1%,19.2%,58.3%,44.5%,37.1%
CCN1C(=O)N(CC)C2Nn3c(s/c(=C\c4cccc([N+](=O)[O-])c4)c3=O)=NC21 (stereo not given),57.7%,88%,64.3%,62.3%,23.8%,75.8%,18.5%,45.1%,36%,6.72% (active)
CC(C)Sc1nc(NNC(N)=S)c(C#N)c(-c2ccc(F)cc2)n1,102%,94.7%,99.1%,101%,102%,70.2%,85.2%,92.5%,90.5%,106%
COc1ccc(OC)c2c1[nH]c(=O)c1c3ncccc3cn21,34.4%,32.2%,48.5%,31.7%,-3.99% (active),57.4%,29.7%,13.5%,34.7%,22.8%
O=C(Nc1ccccc1)Nc1cccc(Oc2nnc(Cl)c3ccccc23)c1,32.7%,8.66% (active),47.3%,-43.4% (active),25.3%,-7.51% (active),2% (active),11.2%,38.2%,35.2%
CC1=C([Se]CC(OC(=O)[C@@H](CO)NC(=O)OC(C)(C)C)C(=O)NC(C)(C)C)C(=O)c2ccccc2C1=O (stereo not given in full),-74.5% (active),-98.5% (active),-73.1% (active),-60.1% (active),-61.7% (active),-68.8% (active),-92.8% (active),-11.5% (active),-100% (active),-100% (active)
Cc1cc(Cl)ccc1Nc1nc(C(F)(F)F)ccc1C(=O)N/N=C/c1ccc(N(C)C)cc1,30.5%,51.1%,25.7%,24%,20.3%,18.7%,7.24% (active),18.2%,16.8%,14.9%
COc1cccc(C(=O)NCCNc2cc(-c3cn(-c4ccccc4)nc3-c3cccc(OC)c3)ccn2)c1,59.7%,77.3%,92.6%,61%,57.4%,46.2%,35.8%,43.6%,50.5%,59%
COc1ccc2occ(C3=C(c4c[nH]c5ccccc45)C(=O)N(O)C3=O)c2c1,86.3%,78.7%,93.7%,86.3%,95.4%,87.8%,58.1%,93.6%,91.3%,98.5%
O=C(N/N=C/C=C/c1ccc([N+](=O)[O-])o1)c1cc2ccccc2cc1O,-54.6% (active),-72.3% (active),-6.76% (active),-33.9% (active),-14.3% (active),-47.5% (active),-62.9% (active),4.04% (active),-18.4% (active),-100% (active)
c1ccc(-c2nc([P+](c3ccccc3)(c3ccccc3)c3ccccc3)c(N3CCOCC3)o2)cc1,2.61% (active),34.7%,21%,-2.79% (active),10.1%,-21.4% (active),-3.16% (active),15.4%,27.3%,-64.5% (active)
Cc1ccc2c(c1)Sc1c(ccc3ccccc13)N2,74.7%,75.4%,90%,-2.75% (active),20.8%,75.3%,61.3%,59%,18.1%,91.5%
Cc1c(O)cc(-c2cnc(N/N=C\c3ccc(Cl)cc3)s2)c(O)c1C,91.5%,87.2%,96.9%,98.6%,100%,81.1%,65.1%,85.1%,110%,106%
CC(=O)N1C(=S)NC(=O)C1Cn1c(-c2ccccc2)nc2ccccc21 (stereo not given),95.2%,93.6%,96.8%,92.1%,105%,97.5%,86.9%,102%,102%,108%
CCOC(=O)c1c(/C=C/C(=O)O)nc2ccccc2c1/C=C/c1ccccc1,50.3%,53.8%,72.7%,63.3%,28.5%,60.1%,40.9%,70.7%,54.9%,84%
